Assay outcomes: PubChem, National Center for Advancing Translational Sciences (NCATS)
Most compounds without a hit are left out; they make up all but 14% or so of the library.
Pf growth 96h = P. falciparum growth inhibition at 96 hour, primary screen for plastid delayed-death inhibitors; P. falciparum luciferase reporter growth, 96 h; Potency, µM (series often up to 28.7 µM), hits mostly inhibitors; 6.9% of 320,000 active; AID 504834
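Erythrocytes infected with luciferase-expressing P. falciparum were dispensed at 2% hematocrit and 0.05% parasitemia (final), then incubated with compounds 96 hours at 37 C in 5% CO2. Luminescence after detection reagent addition reported growth.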
FBPA Giardia inh = inhibitors of Giardia lamblia fructose-1,6-bisphosphate aldolase; A8B2U2; purified Giardia FBPA; Potency, µM (top dose mostly 59.6 µM), most hits filed as inhibitors; 0.71% of 290,000 active; also: nearly all actives have a fitted effect of over 55% in size
Target sequence (A8B2U2 whole entry, looked up): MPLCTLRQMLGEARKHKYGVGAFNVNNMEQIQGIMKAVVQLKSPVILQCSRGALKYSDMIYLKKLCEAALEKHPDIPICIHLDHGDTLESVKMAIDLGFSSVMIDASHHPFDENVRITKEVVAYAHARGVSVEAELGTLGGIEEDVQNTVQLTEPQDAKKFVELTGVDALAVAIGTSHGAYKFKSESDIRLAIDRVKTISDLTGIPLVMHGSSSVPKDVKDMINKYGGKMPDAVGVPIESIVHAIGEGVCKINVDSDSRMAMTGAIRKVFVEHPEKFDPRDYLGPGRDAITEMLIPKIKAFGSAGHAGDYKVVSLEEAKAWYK
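Giardia FBPA (40 nM reagent) was preincubated 10 min at RT with compound (up to 57.5 uM final), then substrate plus GAPDH/TPI/NAD/arsenate coupling system with diaphorase/resazurin was added; resorufin fluorescence (525/598 nm) was read after 20 min.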
Pf growth 48h = inhibits P. falciparum growth in the first generation, 48 h | P. falciparum luciferase growth in erythrocytes, 48 h | Potency, µM (doses to about 28.7 µM), hits mostly inhibitors | 5.9% of 310,000 active | AID 504832
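First compound was added to culture medium, then infected red cells at 0.1% parasitemia and 2% hematocrit (final). After incubation at 37 C under 5% CO2, luciferase detection reagent was dispensed and light output recorded.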
Sm TGR inh = inhibitors of Schistosoma mansoni thioredoxin glutathione reductase; Potency, µM (series often up to 114 µM), hits mostly inhibitors; purified TGR, DTNB reduction, TNB absorbance 405 nm; 3% of 360,000 active; AID 485364; also: nearly all actives have a fitted effect of over 60% in size
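First, TGR (20 nM dispensed) and NADPH were mixed with compound. Second, a 15 min room-temperature incubation followed. Third, further NADPH and then DTNB were added to start the reaction. Finally, TNB absorbance was monitored kinetically.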
HCMV antiviral = human cytomegalovirus inhibition. activity change, negative = inhibition, % at 57.5 µM. 4.5% of 410,000 active. HFF cells, HCMV-luciferase reporter, 72 h; active compounds read low; in the data active = activity change below about -60%; inconclusive = no clear call, values can overlap the other calls; inactive = above about -39%
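Human foreskin fibroblasts infected with luciferase-reporter HCMV at MOI 1 PFU/cell, compounds at two doses. Luciferase measured 72 h post infection; normalized to buffer-only basal and Salinomycin (10uM) controls.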
Hits are given with their value. Unless noted, calls follow the shape of the dose curve; as a rule, active = well fitted curve in the direction sought with a large enough effect; inconclusive = small, poorly fitted or top-dose-only effect, or another doubt; inactive = no such curve, though single readings can be large; an effect the other way counts as inactive or inconclusive.

Cc1cc(C(F)F)n2nc(C(=O)Nc3sc4c(c3C#N)CCC(C)C4)nc2n1 (stereo not drawn) was read as Pf growth 96h inactive, FBPA Giardia inh inactive, Pf growth 48h inactive, Sm TGR inh inactive and HCMV antiviral inactive.
`COc1ccc(NC(=O)CSc2sc3c(O)cc(=O)[nH]c3c2C#N)c(OC)c1` gave Pf growth 96h inconclusive, FBPA Giardia inh inactive, Pf growth 48h inactive, Sm TGR inh inactive and HCMV antiviral inactive.
`CCN(C(=O)CSc1nc2ccc([N+](=O)[O-])cc2s1)C1CCS(=O)(=O)C1` (stereo not drawn) gave Pf growth 96h 11.7µM, FBPA Giardia inh inactive, Pf growth 48h inconclusive, Sm TGR inh inactive and HCMV antiviral inactive.
For Cc1cc(C)c[n+](C2=C([O-])c3ccccc3C(=O)/C2=N\S(=O)(=O)c2cccs2)c1 the results were Pf growth 96h inconclusive, FBPA Giardia inh inactive, Pf growth 48h 1.9µM, Sm TGR inh inactive and HCMV antiviral inactive.
Screening Cc1ccc(CN(C)C(=O)c2ccc(S(=O)(=O)N3CCCCCC3)cc2)o1 returned Pf growth 96h inconclusive, Pf growth 48h inactive, Sm TGR inh 50.1µM and HCMV antiviral inactive.
`Oc1ccc(O)c(Cc2nc3ccccc3s2)c1` gave Pf growth 96h inactive, FBPA Giardia inh inactive, Pf growth 48h inconclusive, Sm TGR inh 50.1µM and HCMV antiviral inconclusive.
For Nc1ccc(Cc2ccc(N)cc2)cc1 the results were HCMV antiviral inactive.
Screening CCC(C)NC(=O)c1sc2nc3n(c(=O)c2c1C)CCC3 (stereo not drawn) returned Sm TGR inh inactive and HCMV antiviral inactive.
COCCn1c(SCC(=O)Nc2ccc(NC(=O)c3ccco3)c(OC)c2)nc2ccccc2c1=O was read as FBPA Giardia inh inactive, Pf growth 48h inactive, Sm TGR inh inactive and HCMV antiviral inconclusive.
Screening CCC(C)N(Cc1ccc(OC)cc1OC)S(=O)(=O)c1cc(Br)ccc1Br (stereo not drawn) returned HCMV antiviral inactive.
For COc1ccc(-c2nc(-c3ccccc3)oc2Nc2c(C)cccc2C)cc1 the results were FBPA Giardia inh inactive.
For Cc1ccc(CN(C)C(=O)COc2ccc(S(=O)(=O)N3CCCC3)cc2[N+](=O)[O-])c(C)c1 the results were Pf growth 96h inconclusive, Pf growth 48h 12µM, Sm TGR inh inactive and HCMV antiviral inactive.
For O=C(O)C1(O)CC(O)C(O)C(O)C1 (stereo not drawn) the results were FBPA Giardia inh inactive.
Screening CN(Cc1nc(Cc2cccc(F)c2)no1)CC1CCOCC1 returned Pf growth 96h 14.7µM, FBPA Giardia inh inactive, Pf growth 48h inactive and HCMV antiviral inactive.
For COc1ccc(NC(=O)CNc2ccccc2C(C)=O)cc1S(=O)(=O)N1CCOCC1 the results were HCMV antiviral inactive.
`O=c1ccn(Cc2ccccc2)cc1` gave Pf growth 96h inactive, FBPA Giardia inh inactive, Pf growth 48h inactive, Sm TGR inh inactive and HCMV antiviral inactive.
For CCc1nc(Nc2ccccc2)c2oc3ccccc3c2n1 the results were Pf growth 96h inactive, FBPA Giardia inh inactive, Pf growth 48h inactive, Sm TGR inh inactive and HCMV antiviral inactive.
For CC(=O)Nc1ccc(S(=O)(=O)NC2(C(F)(F)F)NC(=O)N(c3ccc(C)cc3)C2=O)cc1 (stereo not drawn) the results were Pf growth 96h 9.28µM, Pf growth 48h inactive, Sm TGR inh inactive and HCMV antiviral inactive.
COc1ccccc1-c1nnc(Sc2nc([N+](=O)[O-])nn2C)o1 was read as Pf growth 96h 1.9µM, FBPA Giardia inh inactive, Sm TGR inh inconclusive and HCMV antiviral -75.
`CCN(CC)C(=O)Oc1ccnc2cc(Cl)ccc12` gave Pf growth 96h inactive, FBPA Giardia inh inactive, Pf growth 48h inactive and HCMV antiviral inactive.
For Cc1ccc(CCC(=O)Nc2ncc(Cc3cccc(Cl)c3Cl)s2)o1 the results were Pf growth 96h inactive, FBPA Giardia inh inactive, Pf growth 48h inactive, Sm TGR inh inactive and HCMV antiviral -64.
For CCOc1ccc(N2C(=O)C(c3nnnn3Cc3ccccc3)N(CCOC)C2=O)cc1 (stereo not drawn) the results were HCMV antiviral inactive.
`Cc1cccc(NC(=O)CCN2CCCCC2)c1` gave Pf growth 96h inactive, FBPA Giardia inh inconclusive, Pf growth 48h inactive, Sm TGR inh inactive and HCMV antiviral inactive.
CCCNC(=O)c1ccccc1NC(=O)COc1cccc2c1OC(C)(C)C2 was read as Pf growth 96h inconclusive, Pf growth 48h inconclusive, Sm TGR inh inactive and HCMV antiviral inactive.
Screening Cc1ccc2c(c1)N(C=Nc1c(C)cccc1Cl)C(c1ccccc1)c1cccn1-2 (stereo not drawn) returned HCMV antiviral inactive.
Screening CC(=O)CC1c2ccccc2C=C(c2ccsc2)N1c1ccc(-c2cccs2)cc1 (stereo not drawn) returned HCMV antiviral -78.
Screening Cc1ccc(Cn2c(O)c(N=O)c3ccccc32)cc1 returned Pf growth 96h inconclusive, FBPA Giardia inh inactive, Pf growth 48h inconclusive and HCMV antiviral inconclusive.
Cc1nc2cc(-c3ccccc3)sc2c(=O)n1N was read as Pf growth 96h inactive, FBPA Giardia inh inactive, Pf growth 48h inactive, Sm TGR inh inactive and HCMV antiviral -89.
Screening C/C(=N\NC(=O)c1cc2c(s1)CCC(C)C2)c1ccncc1 (stereo not drawn) returned Pf growth 96h 9.28µM, FBPA Giardia inh inactive, Pf growth 48h inactive, Sm TGR inh inactive and HCMV antiviral inconclusive.
`CC1(C(=O)NS(=O)(=O)Cc2ccccc2C(F)(F)F)CCN1C(=O)c1ccco1` (stereo not drawn) gave HCMV antiviral inactive.
CCOc1ccc(-c2cc3cc(OC)c(OC)cc3c(C)n2)cc1 was read as Pf growth 96h inactive, FBPA Giardia inh inactive, Pf growth 48h inactive, Sm TGR inh inactive and HCMV antiviral inactive.
For CCOC(=O)c1cccc(NC(=O)Nc2c(C)n(C)n(-c3ccccc3)c2=O)c1 the results were Sm TGR inh inactive and HCMV antiviral inactive.
`C[C@H]1CCC[C@H](O)CCCCCc2cc(O)cc(O)c2C(=O)O1` gave Pf growth 96h 12µM, FBPA Giardia inh inactive, Pf growth 48h inconclusive, Sm TGR inh inactive and HCMV antiviral -98.0.
For COc1ccc(/C=C/C(=O)NCCSCc2ccco2)cc1OC the results were Pf growth 96h inactive, FBPA Giardia inh inactive, Pf growth 48h inactive, Sm TGR inh 10µM and HCMV antiviral inactive.
Screening O=C(NCC(c1cccs1)S(=O)(=O)c1cccs1)c1ccc(C(F)(F)F)cc1 (stereo not drawn) returned Sm TGR inh inconclusive and HCMV antiviral inactive.
`COc1ccc(S(=O)(=O)Cc2ccc(C(=O)NC3CCCCCC3)o2)cc1` gave Pf growth 96h 7.4µM, Pf growth 48h inactive, Sm TGR inh inactive and HCMV antiviral inactive.
Screening O=C(NCc1ccco1)Nc1nnc([C@H]2C[C@H](O)[C@@H](CO)O2)s1 returned HCMV antiviral inactive.
